ASM inhibitor: human S-ASM enzyme inhibition; P17405; placental ASM, HMU-PC fluorogenic substrate, 60 min; Potency, µM (titrated, usually from 57.5 µM), without a hit: at the highest dose activity change, negative = inhibition, hits mostly inhibitors; 340,000 tested, 0.006% active; AID 504937; also: potency is read from the fitted curve at half-maximal effect
Target sequence (P17405 47-631 limits assumed): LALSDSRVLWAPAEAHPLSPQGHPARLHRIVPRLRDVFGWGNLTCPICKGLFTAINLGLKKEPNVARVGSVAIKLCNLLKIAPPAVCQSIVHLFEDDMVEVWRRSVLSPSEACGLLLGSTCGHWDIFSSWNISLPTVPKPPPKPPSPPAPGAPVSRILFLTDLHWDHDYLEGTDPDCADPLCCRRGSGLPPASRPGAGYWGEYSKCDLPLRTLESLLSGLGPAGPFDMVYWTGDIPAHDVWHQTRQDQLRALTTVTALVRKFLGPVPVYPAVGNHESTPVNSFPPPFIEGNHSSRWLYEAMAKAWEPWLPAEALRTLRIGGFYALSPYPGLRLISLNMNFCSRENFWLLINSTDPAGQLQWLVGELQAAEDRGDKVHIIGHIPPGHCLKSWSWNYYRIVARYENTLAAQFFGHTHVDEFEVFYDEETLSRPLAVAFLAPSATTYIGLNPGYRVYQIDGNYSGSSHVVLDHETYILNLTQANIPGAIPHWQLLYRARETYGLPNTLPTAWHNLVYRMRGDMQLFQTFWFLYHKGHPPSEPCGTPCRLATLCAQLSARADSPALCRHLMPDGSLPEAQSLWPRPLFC
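Human placenta-derived ASM enzyme was preincubated with compound for 10 minutes at room temperature, then given fluorogenic substrate HMU-PC0 (9 uM final) for 60 minutes at 37 °C; a pH 10 stop preceded fluorescence reading at Ex 386/Em 447 nm.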
12-LOX inh: blocks human arachidonate 12S-lipoxygenase. P18054. purified 12hLO, xylenol orange hydroperoxide absorbance. Potency, µM (top dose mostly 108 µM), without a hit: at the top dose activity change, negative = inhibition, hits mostly inhibitors. 580,000 tested, 1.1% active. AID 1671190; also: potency is read from the fitted curve at half-maximal effect; % is scaled to controls: 0 for no effect and ±100 for the full control effect
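Purified human 12hLO (150 nM final) in 25 mM Hepes, 0.01% Triton X-100, pH 7.0 was preincubated 15 min at room temperature with compound. Then 40 uM arachidonic acid was added, 30 min. Hydroperoxide was read by Fe-XO absorbance ratio 573/405 nm.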
Mm-Cpn inhibitor: blocks the Methanococcus maripaludis chaperonin Mm-Cpn; 330,000 tested, 0.031% active; Potency, µM (series often up to 76.9 µM), for the others: at the top dose activity, negative = inhibition, hits mostly inhibitors; purified Mm-Cpn ATPase, ADP Transcreener TR-FRET; AID 504842; also: potency is read from the fitted curve at half-maximal effect; % is scaled to controls: 0 for no effect and ±100 for the full control effect; nearly all actives have a fitted effect of over 80% in size
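Compound-treated chaperonin, 25 nM final, turns over 10 uM ATP at 37°C for 30 min following a 10 min preincubation; ADP generated competes with ADP-d2 for Eu-cryptate antibody, lowering FRET.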
p53 reactivation: restores transcriptional activity of mutant p53; H1299 p53-A138V BP100-luciferase reporter, luminescence, 24 h; Potency, µM (doses to about 92.2 µM), inactives show top-dose activity change, positive = activation, actives largely listed as activators; 320,000 tested, 0.063% active; also: potency is read from the fitted curve at half-maximal effect; % of control where 0% means no effect; nearly all actives have a fitted effect of over 45% in size
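p53-null H1299 cells stably carrying temperature-sensitive p53-A138V and a BP100-luciferase reporter were pinned with compounds (4-point, 1:5 series) and held 24 hrs at 37 deg C. Luminescence was read 10 min after detection reagent.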
PINK1 modulator: modulators of PINK1 expression | PINK1 immunofluorescence, high-content cytometry, 24 h | Potency, µM (titrated, usually from 76.6 µM), inactives show at the top dose activation (PINK1 increase), most hits filed as activators | 410,000 tested, 0.2% active | AID 624263; active = well fitted activation curve with a large enough effect; inconclusive = small, poorly fitted or top-dose-only effect; cell line not stated here; also: potency is read from the fitted curve at half-maximal effect; % of control where 0% means no effect; nearly all actives have a fitted effect of over 65% in size
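PINK1 protein level read as immunofluorescence by microplate cytometer in a fixed, stained stable cell line after 24 h exposure to five compound concentrations, with CCCP as control.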
CCT modulator: changes cytosolic chaperonin activity. purified chaperonin ATPase assay, HTRF ADP detection, 30 min. 360,000 tested, 0.3% active. activity change, % (no concentration beside the values), hits read low; in the data active = activity change below about -30%; also: % is scaled to controls: 0 for no effect and ±100 for the full control effect
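We incubate TRiC, 40 or 20 nM final, with library compounds at 76 uM and 10 uM ATP for 30 min at 37 °C. ADP formed is detected with Transcreener HTRF reagents after 30 min at room temperature.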
Active calls of the source: *; i = inactive; ? = inconclusive; · = no result given; [ ] = dose if it differs, or a comment. In the library only some 1.4% were active in any assay of this set; here they are far more common. Unless noted, calls follow the shape of the dose curve; as a rule, active = well fitted curve in the direction sought with a large enough effect; inconclusive = small, poorly fitted or top-dose-only effect, or another doubt; inactive = no such curve, though single readings can be large; an effect the other way counts as inactive or inconclusive.

SMILES | ASM inhibitor | 12-LOX inh | Mm-Cpn inhibitor | p53 reactivation | PINK1 modulator | CCT modulator
Cc1ccc(C)n1C1C(=O)N(Cc2ccc(C(F)(F)F)cc2)c2ccc(F)cc21 (centres undefined) | · | 25.1µM* | · | · | · | ·
N=C(N)c1cccc(COc2ccccc2)c1 | · | 4.6% | · | · | · | ·
O=C1CC(c2ccc(O)c(O)c2)Oc2cc(O)cc(O)c21 (centres undefined) | 0.7% | 6.31µM* | -0.6% | 9.8% | -0.3% | -5.0
Brc1ccc(-c2noc(Cc3cccs3)n2)o1 | · | 25.1µM* | · | · | · | ·
COc1cc(C2CC(=O)N3CN(c4cccc(C)c4)CSC3=C2C#N)ccc1O (centres undefined) | · | 2µM* | · | · | · | ·
Cc1cccc(CNc2ccccc2C(N)=O)c1 | · | -36.1% | · | · | · | ·
O=C(NNC(=S)NC(=O)c1cccc([N+](=O)[O-])c1)c1ccc(Br)cc1 | -3.9% | 39.8µM* | -0.3% | 6.9% | 1.3% | 1.9
COc1ccc(-c2nc(C(=O)N3CCCCCC3)nn2-c2cccc(Cl)c2)cc1 | · | 7.1% | · | · | · | ·
CCN(CC)C(=O)c1[nH]cnc1C(=O)N[C@@H](CCCCNC(=O)OC(C)(C)C)C(=O)OC(C)(C)C | -4.9% | 2.4% | · | -3.0% | -1.0% | -30.8*
OCC[C@H]1C[C@H](O)[C@@H](O)[C@]2(CCCO2)O1 | 2.6% | 13.1% | · | · | 0.5% | -64.8*
CN1CCN(C(=S)c2cn(Cc3ccccc3)c3ccccc23)CC1 | -1.4% | -10.9% | 0.5% | 3.0% | 0.1% | -0.6
CC(C)(CNc1nc(-c2ccccc2)nc2ccccc12)N1CCOCC1 | · | 5.0% | · | · | · | ·
O=C(/C=C/c1ccco1)c1cccc([N+](=O)[O-])c1 | -1.8% | 25.1µM* | · | · | 2.1% | 0.7
CC(NS(=O)(=O)Cc1ccccc1)c1cccs1 (centres undefined) | · | -7.9% | · | · | · | ·
COc1cc(C2=NOC(C(=O)NCc3ccc(F)cc3)C2)cc(OC)c1OC (centres undefined) | 1.6% | 4.9% | -0.8% | ? | 5.5%[38.3 µM] | 0.1
COc1ccc2c3c([nH]c2c1)[C@H](CO)N(C(=O)C1CCCC1)CC31CCN(C(=O)c2ccncc2)CC1 | · | -19.9% | · | · | · | ·
COc1ccc(NC(=O)C2(C)CCN2C(=O)C(C)C)cc1F (centres undefined) | · | 11.5% | · | · | 0.2% | -35.6*
COCCn1c(C)cc(C(=O)Cn2cnc3c2c(=O)n(C)c(=O)n3C)c1C | · | -9.4% | · | · | · | ·
CC(NC(=O)CN1CCCC1)C12CC3CC(CC(C3)C1)C2 (centres undefined) | 3.0% | -6.1% | 1.7% | 3.6% | 1.0%[38.3 µM] | -1.9
CNCc1ccncc1 | · | 0.327µM* | · | · | · | ·
CC(C)(C)c1ccc(O)c(N=Cc2cc3c(cc2[N+](=O)[O-])OCO3)c1 | -2.6% | 35.5µM* | -0.2% | · | 3.9% | 0.9
COC(=O)c1c(C)[nH]c(C(=O)Cn2nnc(-c3ccc(C(C)C)cc3)n2)c1C | · | -2.2% | · | · | · | ·
O=C(NC(=S)Nc1ccccc1C(=O)O)c1ccc2ccccc2c1 | 11.7% | 25.1µM* | -0.5% | 9.5% | 0.0% | -2.3
Cc1ccc(F)c(Nc2ncnc3c2oc2ccccc23)c1 | · | 4.47µM* | · | · | · | ·
CN(c1ccc(OCC(=O)N2CCN(c3ncccn3)CC2)cc1)S(=O)(=O)c1cccs1 | · | -1.2% | · | · | · | ·
SMILES | ASM inhibitor | 12-LOX inh | Mm-Cpn inhibitor | p53 reactivation | PINK1 modulator | CCT modulator
Cc1ccc(NC(=O)COC(=O)c2ccc3c(c2)OCCO3)cc1S(=O)(=O)N1CCOCC1 | -6.0% | -11.3% | -1.9% | 4.0% | 1.1% | 2.2
Cc1cccc(OC[C@H]2C[C@@H](NC(=O)C3CCCC3)[C@H](O)[C@@H]2O)n1 | · | 2.2%[176 µM] | · | · | · | ·
O=C1NC(=Nc2ccc3ccccc3c2)S/C1=C/c1ccco1 | -0.8% | 31.6µM* | -6.3% | 2.0% | ? | 2.6
COc1ccc(CNC(=O)C(=O)c2c[nH]c3ccccc23)cc1 | · | -17.8% | · | · | · | ·
Cc1cc(C)c2c(N)c(-c3nc4ccccc4[nH]3)sc2n1 | 84.4% | 2.0% | -7.3% | ? | 0.1% | -0.5
CC(C(=O)NC1CC1)N1CCC(c2cc3ccccc3[nH]2)CC1 (centres undefined) | · | -6.6% | · | · | · | ·
O=C(Cc1cccs1)NC1CCN(c2cc(C(F)(F)F)ncn2)CC1 | · | 1.9% | · | · | · | ·
CCOC(=O)Nc1ccc2c(c1)N(C(=O)CN1CCN(C)CC1)c1ccccc1CC2 | 1.9% | 5.01µM* | 1.1% | · | 3.4% | -0.8
COc1ccccc1N1C(=O)N(Cc2ccc3c(c2)OCO3)c2ccccc2S1(=O)=O | · | 3.1% | · | · | · | ·
Cn1ccc(NC(=O)CCc2ncc(-c3ccc(Cl)cc3)o2)n1 | · | 33.6% | · | · | · | ·
CN(C)C(CNC(=O)c1cc(-c2ccco2)nc2ccccc12)c1ccccc1 (centres undefined) | 112.5% | 10µM* | -0.5% | 5.8% | -1.8% | 1.6
COc1ccc(Cc2nnc(NC(=O)CSc3ccc(C)cc3)s2)cc1 | -6.6% | -1.2% | -0.3% | -4.2% | 5.7% | -40.9*
COc1cccc(NC(=S)N(Cc2ccc(Cl)cc2)Cc2ccc(C(=O)O)cc2)c1 | 19.3% | 39.8µM* | 6.1% | -0.8% | 2.9% | 0.7
C#CCOCCOCCOCCNc1nc(N2CCN(C(=O)[C@H](CCC(=O)O)n3cc(CN)nn3)CC2)nc(N2CCN(C(=O)[C@H](CCC(=O)O)n3cc([C@@H](N)[C@H](C)CC)nn3)CC2)n1 | 5.6% | -5.6% | -0.2% | 1.3% | -1.0% | -33.4*
CCc1ccc(C(=O)NCc2ccc(N3CCCN(C)CC3)nc2)o1 | · | -2.3% | · | · | · | ·
Cc1cccc(N/N=C/c2ccc(Cl)c(Cl)c2)c1 | · | 3.98µM* | · | · | · | ·
CCc1ccc(C(=O)c2cnc3ccc(OC)cc3c2N2CCOCC2)cc1 | · | 28.2µM* | · | · | · | ·
Oc1c(C=NCc2ccc(F)cc2)[nH]c2ccc(Br)c(Cl)c12 | · | 12.6µM* | -2.8% | 10.9% | · | ·
Oc1cccc(/C=N/NC(=S)Nc2cccnc2)c1O | 0.7% | 44.7µM* | 1.7% | ? | 3.3% | 3.1
COc1ccc2c(c1)C1NC(=S)N[C@@](C)(O2)C1C(=O)Nc1ccccc1 (some centres undefined) | 1.6% | ? | -0.3% | 1.1% | 3.3% | -1.9
CC(C)NC(=S)NN=C1c2ccccc2-c2ccccc21 | -4.4% | ? | -1.0% | 5.5% | 4.9% | -1.1
O=C1NC2(CCN(Cc3ccsc3)CC2)COc2ccccc21 | · | 44.7µM* | · | · | · | ·
COc1ccc(CN(C)c2nc3ccccc3nc2NS(=O)(=O)c2ccccc2)cc1OC | · | -71.0% | · | · | · | ·
CCOC(=O)c1c(NC(=S)Nc2ccccc2)sc(C)c1C | -0.2% | -26.1% | -5.0% | 3.4% | 0.2%[38.3 µM] | 0.9
CC1CCCC/C1=N\NC(=S)Nc1ccccc1 (centres undefined) | -4.1% | ? | -3.1% | 2.7% | 0.8% | 0.9
Clc1cc2cccnc2c2ncccc12 | 0.7% | ? | -7.6% | ? | -0.9% | 0.3
O=C1NC(=Nc2ccc(Cl)cc2)/C(=C/c2ccco2)S1 | -1.9% | 25.1µM* | -1.8% | -8.5% | ? | -1.1
